# A selection: hits, their analogues and other compounds. The true share with any hit is near 2.2%.
# Myeloid diff MLP = myeloid differentiation induction | ER-HoxA9 myeloid progenitors, lysozyme-GFP differentiation, flow cytometry | hit rate 1% among 360,000 | calls only at 10 µM | AID 624256;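 active = normalized GFP-positive differentiation at or above the plate's own cutoff, the solvent-only control mean plus 3 SD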;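 note: cells exposed to compound for four days before flow analysis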
# RTF Ca sens inh = cardiac RTF calcium desensitization | P19429+P45379 | IANBD-labeled cardiac RTF, Ca2+ fluorescence | inhibition, % at 7.15 µM | hit rate 0.12% among 340,000 | AID 493244;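 active = inhibition above the mean inhibition of all tested compounds plus 3 SD, cut at about 17% in these data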;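 note: assay run at fixed EC70 calcium of 1.6 mM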
# CRFR2-BP antag = CRF-BP/CRF-R2 complex antagonism; HEK293 CRF-R2/CRF-BP, CRF-induced calcium fluorescence; inhibition, % at 11.8 µM; hit rate 0.59% among 350,000;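 active = inhibition of the ligand-induced calcium signal above about 50% at the single tested concentration, limit read from the data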
# RTF Ca sens act = increases calcium sensitivity of human cardiac regulated thin filaments; P19429+P45379; activation, % at 7.2 µM; IANBD-labeled TnC RTF fluorescence at EC20 calcium; 0% EC20 calcium, 100% full calcium; hit rate 0.24% among 340,000;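 active = activation above the mean over all tested compounds plus 3 SD, cut at about 30% in these data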;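 note: rise in fluorescence read as greater calcium sensitivity of cardiac thin filaments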
# CRFBP-R2 agonist = CRF-BP/CRF-R2 complex agonism; activation, % at 13.2 µM; hit rate 0.46% among 350,000; HEK293 CRF-R2/CRF-BP, calcium dye fluorescence (FLIPR); percent of saturating CRF peptide response;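 active = activation of at least 50%, plus an integration ratio under a set limit after plate pattern correction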;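 note: plate controls were neutral control wells without compound for no effect and CRF at EC100 for full effect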
# An asterisk follows results filed as active; i = inactive; u = inconclusive; x = no result shown; + = active, no number; ! = repeats disagree.
SMILES,Myeloid diff MLP,RTF Ca sens inh,CRFR2-BP antag,RTF Ca sens act,CRFBP-R2 agonist
COc1ccc(OC)c(/C=C2\Oc3cc(OCC(=O)N4CCC[C@H]4C(=O)O)ccc3C2=O)c1,i,-8,11,7,4
Cc1cc(NC(=O)CSc2c(C)[nH]c3ccccc23)no1,+,0,11,-2,0
CCN(CC)C(=O)COC(=O)c1ccc(C)c(NC(=O)c2ccco2)c1,i,-2,-3,3,0
Cc1cc(C)n(C(=O)CNC(=O)c2ccccc2Br)n1,i,-1,97*,1,-1
Cc1ccc(C2=NN(C(=S)Nc3ccccc3)C(c3ccco3)C2)cc1 (stereo not drawn),i,-10,-6,-6,-1
CCOc1cc(/C=C/C(=O)c2ccc(OC)c(CN3CCOCC3)c2)cc(Br)c1O,u,-16,-61,7,58*
O=c1cc(-c2ccccc2)nc(/C=C/c2ccccc2)[nH]1,i,-2,-9,2,1
CCOC(=O)CSc1nc(N2CCOCC2)c2c(c1C#N)CC(C)(C)OC2,i,-9,4,3,0
Cc1cccc(-n2c(C)c(-c3ccccc3)[nH]c2=S)c1,+,-2,-17,-4,-1
Cc1cc(C=C2C(=O)c3ccccc3C2=O)c(C)n1-c1ccc(Cl)cc1,i,-2,-29,20,17
CCCCOc1ccc(C(=O)Nc2cccc(-n3cnnn3)c2)cc1OC,i,-2,-4,-1,0
Cc1ccc(C(=O)NNC(=O)Cc2nc3nc(C)cc(C)n3n2)cc1,i,-10,-1,-2,-2
CC(OC(=O)c1ccc(Cl)nc1)C(=O)NCc1ccc2c(c1)OCO2 (stereo not drawn),i,-12,6,3,-1
CCOc1ccc(N=Nc2c(=O)[nH]n3c(=O)c4c([nH]c23)CCCC4)cc1,+,13,51*,-4,-6
O=C(COc1cc(Cl)ccc1Cl)N1CCNC1=O,i,3,51*,-5,-1
O=C(O)c1cc(N/N=C/C=C/c2ccccc2)ccc1Cl,i,-2,-2,-4,1
COC(=O)C1=NN(C(=O)c2ccc(C)cc2)C(O)(c2ccc(Cl)cc2)C1 (stereo not drawn),x,x,-15,x,86*
Cc1c(CCC(=O)O)c(=O)oc2cc3occ(-c4ccc(F)cc4)c3cc12,i,0,10,-5,-2
c1cc(CNc2ccc3c(c2)OCO3)ccn1,i,-27,11,6,6
Cc1cc(/C=C2/SC(=S)N(c3cccc(C(F)(F)F)c3)C2=O)c(C)n1-c1cccnc1,+,-22,-33,23,11
Cc1ccc(CNS(=O)(=O)c2ccc3c(c2)NC(=O)C(C)S3)cc1 (stereo not drawn),i,5,5,-6,0
COc1ccc(C(=O)CSc2nc(C(C)(C)C)nc3ccccc23)cc1,i,5,-37,6,2
Fc1ccc(OCCCn2ccnc2)cc1,i,-2,7,3,-2
CC(=O)Oc1ccc2c(c1)O/C(=C\c1ccncc1)C2=O,i,-80,-67,60*,127*
S=C1NCN(CCc2ccccc2)CN1Cc1ccccc1,i,-2,108*,-7,1
SMILES,Myeloid diff MLP,RTF Ca sens inh,CRFR2-BP antag,RTF Ca sens act,CRFBP-R2 agonist
COC(=O)C1=NN(C(=O)c2cccc(Cl)c2)C(O)(C(C)(C)C)C1 (stereo not drawn),i,-9,37,7,89*
Cc1cc([N+](=O)[O-])ccc1NCc1ccccc1[N+](=O)[O-],i,4,91*,7,0
CCOc1ccccc1N1CCN(C(=O)c2cccc(S(=O)(=O)N3CCOCC3)c2)CC1,i,-4,7,8,-4
O=C(c1cc2ccccc2o1)N1CCN(Cc2nc3ccccc3s2)CC1,i,x,33,x,0
CCn1nc(C)c(NC(=O)/C=C/c2ccc(OC)c(COc3ccc(Cl)cc3Br)c2)c1C,i,7,4,-3,1
COc1cc(OC)cc(-c2ncc3ccccn23)c1,i,5,5,12,2
CCOC(=O)c1c(-c2ccc(OC)cc2)csc1NC(=O)CNCc1ccco1,i,1,78*,-9,3
CSc1cccc(NC(=O)c2cccc3cccnc23)c1,i,-11,-3,-8,1
O=C(CCC(=O)N1CCCC(Nc2ccccc2)C1)c1ccc(F)cc1 (stereo not drawn),i,-1,-1,-5,0
CC(=O)NCc1ccc(S(=O)(=O)N2CCN(S(=O)(=O)c3ccc4ccccc4c3)CC2)cc1,i,-14,2,-9,2
Cc1ccc(C)c(NC(=S)Nc2ncccc2C)c1,i,-2,124*,-2,1
COc1cccc(NC(=O)c2oc3ccccc3c2NC(C)=O)c1,i,0,3,6,-6
COc1cc(/C=C(\C#N)c2nc3ccccc3n2C)cc(OC)c1O,i,-16,-61,7,52*
COc1ccc(C(=O)COC(=O)c2cccnc2SC)cc1,i,-4,78*,0,0
COCCn1c(C)cc(C(=O)COC(=O)c2cc3c(s2)CCC3)c1C,i,-2,64*,-3,-1
COc1ccc(NS(=O)(=O)c2ccc(O)c(NC(=O)c3cc4c(C)nn(-c5ccc(F)cc5)c4s3)c2)cc1,i,-3,-77,4,93*
CCN(CC)c1ccc(NC(=O)CSC(=O)c2ccccc2)cc1,+,-2,15,0,-3
CCOC(=O)N1CCC(NC(=O)CS(=O)(=O)Cc2nc(-c3ccccc3C)oc2C)CC1,+,-2,2,4,-2
COC(=O)c1ccc2nc3c(cc2c1)[C@@H]1CCN2C(=O)CCC[C@H](C3)[C@H]12,i,-8,87*,5,0
CCN(CC)CCn1c(NS(=O)(=O)c2ccc(Cl)cc2)nc2ccccc21,i,4,2,-4,-1
CCCN(CC(=O)Nc1ccccc1C)C(=O)C1CCN(S(=O)(=O)c2ccccc2C(F)(F)F)CC1,i,-3,7,3,1
CCN(CC)c1ccc(/C=C(/C#N)C(=O)NCc2ccccc2)o1,i,-108,-157,111*,141*
CCOC(=O)C1=C(O)/C(=C/c2cn(CC(=O)NCC3CCCO3)c3ccccc23)SC1=Nc1ccc(C)cc1 (stereo not drawn),i,-20,-18,135*,61*
CC1CCc2cccc3c2N1c1cc(C#N)c(C#N)cc1O3 (stereo not drawn),+,-16,-48,10,28
O=C(CCOc1ccccc1)Nc1ccc([N+](=O)[O-])cc1,i,-7,67*,0,1
O=C1CN(CC(=O)Nc2cccc(Cl)c2Cl)c2ccccc2N1,+,-5,-8,0,4
Fc1ccc(-c2cc(C(F)(F)C(F)F)[nH]n2)cc1,i,x,-86,x,78*
